DT40 TDP1 CPT – qHTS for Inhibitors of human tyrosyl-DNA phosphodiesterase 1 (TDP1): qHTS in cells in presence of CPT | chicken DT40 Tdp1-/-;hTDP1 cells + 20 nM CPT, ATP luminescence, 48 h | Potency, µM (titrated, usually from 46.2 µM), for inactives: at the top dose activity change, negative = growth inhibition, most hits filed as inhibitors | 12% of 420,000 active; further: potency means the concentration at half of the fitted maximal effect; nearly all actives have a fitted effect of over 55% in size
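Cell growth measured by CellTiter-Glo luminescence after a minimum 48 h, 37 C compound exposure with 20 nM CPT in Tdp1-knockout DT40 cells stably expressing hTDP1, seeded 400/well; qHTS titration format.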
HT1080 IDH1KD tx – qHTS for induction of synthetic lethality in tumor cells producing 2HG: qHTS for the HT-1080-IDH1KD cell line; Potency, µM (doses to about 46.1 µM), without a hit: top-dose activity, negative = toxicity, hits mostly cytotoxic; 2% of 360,000 active; AID 686971, 2013; HT-1080 IDH1 knockdown viability, ATP luminescence, 48 h;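 further: potency means the concentration at half of the fitted maximal effect; 0% = DMSO wells and -100% = cell-free medium wells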
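In this qHTS, HT-1080 cells depleted of IDH1 are exposed for 48 h at 37 °C to compound titrations. Toxicity is scored from CellTiter-Glo luminescence, with DMSO as full viability and medium alone as none.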
IL1B secr inh – qHTS for Inhibitors of Inflammasome Signaling: IL-1-beta AlphaLISA Primary Screen | AID 743279, 2014 | activity change, % at 57.5 µM | 4.7% of 360,000 active | THP-1 LPS/ATP IL-1B secretion, AlphaLISA, 16 h; stronger effect = lower value; in the data active means activity change below about -50%; inconclusive means mostly about -30% to -49%
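Secreted IL-1B measured by AlphaLISA bead assay after 16 h compound exposure of THP-1 cells; compounds (final up to 57.5 uM) added 1 h before LPS (250 ng/mL) and ATP (1.25 mM) stimulation; lower signal means less secretion.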
DT40 TDP1 no CPT – qHTS for Inhibitors of human tyrosyl-DNA phosphodiesterase 1 (TDP1): qHTS in cells in absence of CPT; AID 686978, 2013; Potency, µM (series often up to 46.2 µM), without a hit: top-dose activity change, negative = growth inhibition, actives largely listed as inhibitors; 15% of 420,000 active; DT40 Tdp1-/- hTDP1 cells, no CPT, ATP luminescence, 48 h; further: potency means the concentration at half of the fitted maximal effect; nearly all actives have a fitted effect of over 55% in size
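Growth of hTDP1-complemented DT40 Tdp1-knockout cells is measured by ATP luminescence after at least 48 hr compound exposure at 37 °C, with DMSO substituting for the 20 nM CPT used in the parallel screen.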
HT1080NT lethal – qHTS for induction of synthetic lethality in tumor cells producing 2HG: qHTS for the HT-1080-NT fibrosarcoma cell line; HT-1080-NT fibrosarcoma viability, CellTiter-Glo ATP luminescence, 48 h; Potency, µM (doses to about 46.1 µM), inactives show at the top dose activity, negative = less viability, usual class: cytotoxic; 1.6% of 360,000 active; AID 686970, 2013;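 further: NT is the 2HG producing partner of a matched IDH1 knockdown line; potency means the concentration at half of the fitted maximal effect; 0% = DMSO-treated cells and -100% = media-only wells without cells; nearly all actives have a fitted effect of over 55% in size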
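Viability by CellTiter-Glo luminescence after 48 h compound exposure at 37C of HT-1080-NT cells (750/well, RPMI, 5% FBS). % activity scaled between DMSO wells and medium-only wells, then curve-fitted and categorized by curve class.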
Numbers without * were called inactive; ? = inconclusive; . = not tested or not shown; [ ] = another dose, or the depositor's remark. This is a sample that favours compounds with a hit; in the whole collection about 19% have one here. Unless noted, the call rests on the fitted dose curve; in most records, active means well fitted curve in the direction sought with a large enough effect; inconclusive means small, poorly fitted or top-dose-only effect, or another doubt; inactive means no such curve, though single readings can be large; an effect the other way counts as inactive or inconclusive. Unless noted, on the % scale 0 is the no-effect control and ±100 the full control effect.

SMILES	DT40 TDP1 CPT	HT1080 IDH1KD tx	IL1B secr inh	DT40 TDP1 no CPT	HT1080NT lethal
CC(=O)CCC(=O)O	15.8%	.	.	-3.3%	.
CCOc1ccccc1C(=O)Nc1ccc2nc3n(c(=O)c2c1)CCCCC3	?	?	-12.6	2.59µM*	8.1%
O=C(c1ccc2c(c1)N(Cc1cccc(Cl)c1)C(=O)c1ccccc1S2(=O)=O)N1CCCCCC1	18.4µM*	.	.	23.1µM*	.
CC(C)(C)c1ccc(-c2nc(-c3ccncc3)no2)cc1	?	?	51.2	16.4µM*	-4.1%
CCOC(=O)c1[nH]c2ccccc2c1N=CN(C)C	1.4%	0.7%	0.0	2.2%	-2.1%
CCCc1ccc(C(=O)CCC(=O)NNC(=O)c2ccncc2)cc1	-7.4%	13.6%	10.9	25.5%	9.5%
CN(C)C=Nc1ccc2nc3c(cc2c1)[nH]c1ccccc13	?	-7.5%	16.4	11.6µM*	-12.8%
O=C(NNC(=O)C12CC3CC(CC(C3)C1)C2)c1ccccc1F	5.3%	11.3%	-0.2	-5.3%	1.1%
COc1cc(/C=N/NC(=O)c2ccc3c(c2)OCCO3)c(Br)c(Br)c1O	-12.1%	-0.8%	-10.5	?	1.8%
COc1ccccc1N1CCN(c2nc3c(S(=O)(=O)c4ccccc4)nnn3c3ccc(Cl)cc23)CC1	6.4%	.	.	-23.4%	.
O=c1[nH]c(C2CCN(S(=O)(=O)c3ccccc3)CC2)nc2c1nnn2Cc1ccccc1	20.6µM*	-0.8%	-6.7	?	-4.6%
Nc1cc(C(F)(F)F)ccc1NCCc1ccccn1	1.5%	-0.1%	?	-8.1%	-4.4%
CCCCOc1ccc(S(=O)(=O)Nc2cccnc2)cc1	9.2µM*	-15.8%	-17.0	10.3µM*	?
Cc1cccc(NS(=O)(=O)c2cccc(C(=O)N3CCN(C/C=C/c4ccccc4)CC3)c2)c1	?	-15.7%	-54.3*	?	-12.0%
CCOc1ccc(/C=N/NC(=O)C(O)c2ccccc2)c(O)c1 (configuration not stated)	4.11µM*	11.6µM*	94.5	?	?
Cn1c(SCC(=O)N2c3ccccc3CCc3ccccc32)nnc1-c1ccc(O)cc1	-9.0%	-1.0%	-6.9	-22.9%	-1.4%
CCOc1cc(/C=C/C(=O)NCCc2ccc(S(N)(=O)=O)cc2)ccc1OCC(C)C	13µM*	-9.5%	-8.5	8.2µM*	-15.8%
Cc1ccc(S(=O)(=O)c2nnn3c2nc(N2CCC(C(N)=O)CC2)c2ccccc23)cc1	-1.4%	?	?	17.5%	-22.8%
Nc1ccc(C(=O)NC23CC4CC(CC(C4)C2)C3)cc1	-2.2%	-3.1%	-19.9	?	-13.5%
CCOC(=O)c1cc(-c2ccccc2)n(CCCC(=O)Nc2cc(C)ccc2OC)c1C	18.4µM*	.	.	23.1µM*	.
CCOc1ccc(NC(=O)CSc2nc3c(oc4ccccc43)c(=O)n2CCOC)cc1	-29.8%	.	.	-13.1%	.
COc1ccc(-c2onc(C)c2C)cc1S(=O)(=O)NCc1ccc(Br)cc1	10.3µM*	.	.	13µM*	.
CCOC(=O)C(=CNc1cc(C)ccc1-n1cccc1)C(=O)OCC	18.4µM*	25.4%	.	16.4µM*	3.1%
CCNC(=O)c1c(NC(C)=O)sc2c1CCCC2	0.9%	9.8%	-8.6	7.5%	14.1%
CC1C(=O)N2CCCc3cc(NC(=O)C(=O)NCCc4ccccc4)cc1c32 (configuration not stated)	?	-12.2%	16.3	?	-5.8%
SMILES	DT40 TDP1 CPT	HT1080 IDH1KD tx	IL1B secr inh	DT40 TDP1 no CPT	HT1080NT lethal
CN(CC(=O)Nc1ccc(S(=O)(=O)N2CCCC2)cc1)Cc1ccc(Cl)cc1	16.4µM*	-15.9%	0.0	?	-15.3%
Cc1noc(C)c1C(=O)N(CC(=O)Nc1ccccc1Br)Cc1ccco1	-20.1%	5.8%	-8.5	1.6%	0.4%
O=C(NC1CCCCC1)c1cc(S(=O)(=O)N2CCOCC2)c(Cl)cc1Cl	-19.8%	?	3.2	-27.3%	1.8%
Cn1nc(-c2ccccc2F)c2cc(C(=O)Nc3ccc4c(c3)OCCO4)sc21	?	?	-64.7*	20.6µM*	-12.6%
CC(C)(C)OC(=O)NCCCCCNC(=O)c1ncn(Cc2ccccc2)c1C(=O)NCCCCCNC(=O)OC(C)(C)C	?	-7.8%	-12.8	16.4µM*	-6.2%
Cc1ccc(C)c(NC(=O)Cn2c(SCC(=O)NCc3ccccc3)nc3ccccc32)c1	?	.	.	-18.6%	.
CN(C)C(=O)N1CCC(C(=O)N2CCCC(C(=O)c3ccc(C(C)(C)C)cc3)C2)CC1 (configuration not stated)	?	-12.5%	-5.3	16.4µM*	-0.8%
COc1ccc(NC(=O)CN2CCN(CC(=O)Nc3ccccc3Cl)CC2)c(OC)c1	18.4µM*	-3.0%	0.0	18.4µM*	-3.0%
COC(=O)c1ccc2c(=O)n(Cc3ccco3)c(SCC(=O)Nc3cc(C)on3)nc2c1	-26.4%	4.6%	3.7	-2.9%	8.3%
COc1ccc(CNC(=O)Cn2c(=O)oc3cc(S(=O)(=O)N4CCCCCC4)ccc32)cc1	13µM*	.	.	16.4µM*	.
CC(=C/C(=O)O)/C=C/c1ccc([N+](=O)[O-])cc1	-4.9%	4.2%	-2.4	-17.9%	4.1%
CC(=O)O[C@@H]1CC2CCC1(C)C2(C)C (some centres not stated)	0.0%	.	.	-3.8%	.
COc1ccc(N2CCN(C(=O)c3cc4c(-c5cccc(OC)c5)nn(C)c4s3)CC2)cc1	?	-8.7%	0.0	14.6µM*	-14.2%
COc1ccc(-c2cc(C3CCN(CC(O)C(F)(F)F)CC3)[nH]n2)cc1 (configuration not stated)	?	1.9%	-11.3	?	-3.1%
COc1ccccc1N1CCN(C(=O)c2ccc3c(c2)N(Cc2ccccc2)C(=O)c2ccccc2S3(=O)=O)CC1	?	.	.	11.6µM*	.
O=C(Oc1cc(=O)oc2ccccc12)c1ccccc1	2.59µM*	16.4µM*	16.6	2.31µM*	16.4µM*

Screening data as filed in PubChem BioAssay.
